# From PubChem
# HepG2 tox = counter-screen for TGF-b inhibitors: cytotoxicity in HepG2 cells; AID 588856; HepG2 CAGA-GFP viability, ATP luminescence, 18 h; Potency, µM (series often up to 46.1 µM), for the others: top-dose activity change, negative = cytotoxicity, most hits filed as cytotoxic; hit rate 0.76% among 410,000
#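 HepG2 CAGA-GFP cells (1000/well, DMEM with 1% FBS) received compound, then TGF-beta at 500 pg/mL final, and were incubated 18 hours at 37 degrees C. Viability was read by CellTiter-Glo luminescence. Media-only wells were set as complete cell-killing and DMSO as no toxicity.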
# TGFb inhibitor = inhibitors of TGF-b signaling. Potency, µM (highest dose often 46.1 µM), for inactives: at the top dose activity, negative = inhibition, most hits filed as inhibitors. HepG2 CAGA-GFP TGF-b/SMAD3 reporter, GFP fluorescence, 18 h; TGF-beta stimulated, 500 pg/mL final. hit rate 1.2% among 410,000; also: % is scaled to controls: 0 for no effect and ±100 for the full control effect; nearly all actives have a fitted effect of over 65% in size
#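 Read-out: total well GFP (ex488/em500-530) summed from mean per-cell fluorescence. Cells: HEPG2 CAGA-GFP, 1% FBS DMEM, 18 h at 37 degrees C with 500 pg/mL final TGF-beta. Unstimulated wells served as the full-inhibition control; stimulated DMSO wells = 0%.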
# DT40 TDP1 no CPT = qHTS for Inhibitors of human tyrosyl-DNA phosphodiesterase 1 (TDP1): qHTS in cells in absence of CPT. AID 686978, 2013. Potency, µM (highest dose often 46.2 µM), for inactives: top-dose activity change, negative = growth inhibition, actives largely listed as inhibitors. DT40 Tdp1-/- hTDP1 cells, no CPT, ATP luminescence, 48 h. hit rate 15% among 420,000; also: % is scaled to controls: 0 for no effect and ±100 for the full control effect; nearly all actives have a fitted effect of over 55% in size
#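 Growth of hTDP1-complemented DT40 Tdp1-knockout cells is measured by ATP luminescence after at least 48 hr compound exposure at 37 °C, with DMSO substituting for the 20 nM CPT used in the parallel screen.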
# TDP1 cell CPT = DT40-hTDP1 cell growth loss with CPT; chicken DT40 Tdp1-/-;hTDP1 cells + 20 nM CPT, ATP luminescence, 48 h; Potency, µM (series often up to 46.2 µM), for inactives: at the top dose activity change, negative = growth inhibition, most hits filed as inhibitors; hit rate 12% among 420,000; also: % is scaled to controls: 0 for no effect and ±100 for the full control effect; nearly all actives have a fitted effect of over 55% in size
#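 Chicken DT40 Tdp1-/- cells stably complemented with human TDP1 were seeded at 400 cells/well in medium containing 20 nM camptothecin, exposed to pin-transferred compounds, and grown at 37 °C for at least 48 hr. Viability was read as ATP luminescence.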
# ATXN2 expr inh = reduces ATXN2 reporter expression in HEK-293 cells. HEK-293 ATXN2-luciferase reporter, luminescence, 24 h. Potency, µM (highest dose often 57 µM), for the others: top-dose activity change, negative = inhibition, most hits filed as inhibitors. hit rate 0.72% among 360,000; also: % is scaled to controls: 0 for no effect and ±100 for the full control effect; nearly all actives have a fitted effect of over 55% in size
#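 qHTS (up to 57 uM final) was run with 24 h compound exposure of reporter cells at 37 °C. Each well was multiplexed: SteadyGlo luminescence measured ATXN2-luciferase expression after a fluorogenic Gly-Phe-AFC viability readout (25 uM final).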
# ATXN viability = reduces viability in counter-screen for ATXN expression inhibitors. S2 cells (HEK-293 line with an ATXN2-luciferase reporter) viability, CellTiter-Fluor protease fluorescence, 24 h. Potency, µM (titrated, usually from 56.7 µM), actives largely listed as cytotoxic. hit rate 0.49% among 400,000. AID 651635; also: nearly all actives have a fitted effect of over 40% in size
# * marks the source's active call; other numbers are inactive results; i = inactive; ? = inconclusive; nt = no result shown; ! = not active in a repeat; [ ] = another dose, or the depositor's remark. Sampled rows, rich in hits. Any-hit rate of the full collection: about 17%. Calls follow the shape of the dose curve; as a rule, active = well fitted curve in the direction sought with a large enough effect; inconclusive = small, poorly fitted or top-dose-only effect, or another doubt; inactive = no such curve, though single readings can be large; an effect the other way counts as inactive or inconclusive. Potency is read from the fitted curve at half-maximal effect.
SMILES,HepG2 tox,TGFb inhibitor,DT40 TDP1 no CPT,TDP1 cell CPT,ATXN2 expr inh,ATXN viability
CO[C@@]12[C@@H]3N[C@@H]3CN1C1=C(C(=O)C(N)=C(C)C1=O)[C@@H]2COC(N)=O,-27%,?,0.1µM*,0.12µM*,1.3µM*,?
Cc1cc2nc(C3CCN(CC4COc5ccccc5O4)CC3)[nH]c2cc1C (stereo unspecified),-52%,?,8.2µM*,7.3µM*,?,?
Cn1cc(S(=O)(=O)c2ccccc2)c(=O)c2cc(Cl)ccc21,3%,14%,?,16µM*,-10%,i
CN(C)CCC(C(=O)c1ccccc1)c1ccccn1 (stereo unspecified),-2%,-15%,7%,2%,1%,i
COCCOc1cc(N(CC(=O)N(C)C)S(=O)(=O)c2ccccc2)c(Cl)cc1Cl,-7%,-7%,?,?,-21%,i
COc1ccccc1N1CCN(C(=O)c2cc(-c3ccc4c(c3)OCO4)on2)CC1,-1%,-38%,?,-19%,-23%,i
COc1cccc(N2CCN(CC(=O)Nc3ccccc3C(=O)NCc3ccccc3)CC2)c1,-16%,-10%,16µM*,?,0%,i
CC(C)(C)[C@H]1CCC(=O)N([C@H](CSc2ccccc2)Cc2ccccc2)CC1,-21%,11µM*!,?,23µM*,-15%,?
CCC(C)c1ccccc1OCCCCN1CCCC1 (stereo unspecified),0%,-4%,?,?,-4%,i
CC(=O)Nc1cc(-c2cccc(C(=O)NCCN(C)C)c2)cn2c(-c3ccc(S(C)(=O)=O)cc3)cnc12,-13%,-3%,-29%,5%,5%,i
C[C@@H]1COC(=O)[C@@H](CC(=O)OC(C)(C)C)C/C=C\C[C@H](CC(=O)N(CCO)Cc2ccccc2)C(=O)N1,11%,6%,?,?,3%,i
O=C(N/N=C/C(Br)=C/c1ccccc1)c1cc(-c2ccco2)[nH]n1,-20%,6%,8.2µM*,6.5µM*,-24%,i
CC(=O)N[C@@H](CC(=O)O)C(=O)O,4%,-10%,2%,-6%,-5%,?
O=C(COC(=O)COc1ccc(Br)cc1)NCc1ccccc1,-3%,3%,1%,5%,-2%,i
CCOC(=O)N1CCN(C(=O)CCl)CC1,-7%,1%,?,?,-9%,i
COc1ccc(C(=O)NCC(c2ccccc2)c2ccccc2)cc1S(=O)(=O)N1CCOCC1,1%,11%,?,?,7%,i
Cc1ccccc1N1CC(C(=O)Nc2ccc(S(=O)(=O)N3CCCCC3)cc2)CC1=O (stereo unspecified),-6%,?,16µM*,?,-5%,i
CSCCOC(=O)C1=C(C)Nc2ccc(C)cc2S1,-27%,-19%,16µM*,21µM*,15%,i
COCc1c(C(=O)N2CCN(C3CCCC3)CC2)cnn1-c1ncc2c(n1)-c1ccccc1CCC2,nt,nt,-28%,8%[9.04 µM],nt,i
Cn1c(=O)oc2cc(S(=O)(=O)NCCC(=O)N3CCc4ccccc43)ccc21,-10%,-5%,-14%,-2%,5%,?
CC(CC12CC3CC(CC(C3)C1)C2)NCc1ccccc1O (stereo unspecified),16µM*,18µM*,16µM*,15µM*,-53%,?
O=C(CN(Cc1ccccc1F)C(=O)Cn1nnc(-c2cccs2)n1)NCC1CCCO1 (stereo unspecified),-2%,5%,-14%,-13%,2%,i
Oc1ccc2cc(Br)ccc2c1CN1CCCC1,-29%,?,23µM*,28%,-11%,?
CSc1ccccc1NC(=O)CCS(=O)(=O)c1nc(-c2ccc3c(c2)OCO3)cc(C(F)(F)F)n1,-83%,16µM*,18µM*,8.2µM*,nt,nt
O=C(c1ccc2ncsc2c1)N1CCN(c2ccc(O)cc2)CC1,23%,29%,21µM*,?,-19%,?
